16 compounds from PubChem BioAssay can be followed below.

Assay [1] has as its system Plasmodium falciparum Sir2 (PF13_0152, Sir2A). Briefly: pfSir2 binders on small-molecule microarrays, primary screen, biochemical, small-molecule microarray, 635 nm fluorescence (AID 1098).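 Note: score merges spot fluorescence intensity with its signal-to-noise ratio.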 The conditions noted are these: small-molecule microarray binding, fluorescence 635 nm; higher = more signal.
Assay [2] in a line: small-molecule microarray binders of probe aDKK1, primary screen, biochemical, biotinylated probe, 635/667 nm fluorescence (AID 1099).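 Note: score merges 667nm spot fluorescence with signal to noise across triplicate slides; reference of the scale not given here.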 The following applies: higher = more signal.
Assay [3] in a line: small-molecule microarray binders of probe aCHRDL2, primary screen, biochemical, biotinylated probe, 635/667 nm fluorescence (AID 1100). The conditions noted are these: higher = more signal.
The nature of assay [4]: splicing luciferase reporter signal modulators, primary screen, spliceosome inhibition project, cell-based, HEK293, splice +/- reporter (AID 1101).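 Note: HEK293 cells carrying a splicing-competent luciferase reporter gene; test concentration not given here.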 The following applies: luminescence, 24 h, higher = more signal, called active from +8 up or from −8 down.
For assay [5], the target named is Fibroblast growth factor 10 (Homo sapiens) (UniProt O15520). Briefly: FGF10 binders on small-molecule microarrays, primary screen, biochemical, small-molecule microarray, 635 nm fluorescence (AID 1102). The following applies: FGF10 binding, fluorescence 635 nm, higher = more signal.
For assay [6], the system named is glycogen synthase kinase-3 (GSK3A per assay name; protocol says GSK3B). Briefly: GSK3 binders on small-molecule microarrays, primary screen, biochemical, small-molecule microarray, 635 nm fluorescence, GSK3A (AID 1103). Note: the record names both GSK3A and GSK3B. The following applies: small-molecule microarray binding, fluorescence 635 nm; higher = more signal.
Assay [7] has as its target Epidermal growth factor receptor (Homo sapiens) (UniProt P00533). Briefly: EGFR binders on small-molecule microarrays, primary screen, biochemical, small-molecule microarray, 635 nm fluorescence (AID 1104).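 Note: score merges 667 nm emission intensity with spot signal to noise over triplicate slides.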 The conditions noted are these: EGFR binding, higher = more signal.
Assay [8] addresses Follistatin-related protein 3 (Homo sapiens) (UniProt O95633). Put plainly: FSTL3 binders on small-molecule microarrays, primary screen, biochemical, small-molecule microarray, 635 nm fluorescence (AID 1105).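 Note: score merges emission near 667 nm and signal to noise per printed spot across three slides.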 The conditions noted are these: FSTL3 binding, higher = more signal.
For assay [9], the target named is Dickkopf-related protein 1 (Homo sapiens) (UniProt O94907). Briefly: DKK1 binders on small-molecule microarrays, primary screen, biochemical, small-molecule microarray, 635 nm fluorescence scan (AID 1106).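 Note: score merges emission near 667 nm with signal to noise over three replicate slides.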 The following applies: DKK1 binding, higher = more signal.
Assay [10] relates to Inhibin beta A chain (activin A). Briefly: INHBA (activin A) binders on microarrays, primary screen, biochemical, small-molecule microarray, 635 nm fluorescence scan (AID 1107).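 Note: mouse activin A protein probed at 4.33 µg/mL on printed slides; score merges bound-protein fluorescence near 667 nm with spot signal-to-noise.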 The conditions noted are these: small-molecule microarray binding, higher = more signal.

Calls of active or inactive are those of the source.

Epidermal growth factor receptor (Homo sapiens), sequence (P00533 whole entry, looked up): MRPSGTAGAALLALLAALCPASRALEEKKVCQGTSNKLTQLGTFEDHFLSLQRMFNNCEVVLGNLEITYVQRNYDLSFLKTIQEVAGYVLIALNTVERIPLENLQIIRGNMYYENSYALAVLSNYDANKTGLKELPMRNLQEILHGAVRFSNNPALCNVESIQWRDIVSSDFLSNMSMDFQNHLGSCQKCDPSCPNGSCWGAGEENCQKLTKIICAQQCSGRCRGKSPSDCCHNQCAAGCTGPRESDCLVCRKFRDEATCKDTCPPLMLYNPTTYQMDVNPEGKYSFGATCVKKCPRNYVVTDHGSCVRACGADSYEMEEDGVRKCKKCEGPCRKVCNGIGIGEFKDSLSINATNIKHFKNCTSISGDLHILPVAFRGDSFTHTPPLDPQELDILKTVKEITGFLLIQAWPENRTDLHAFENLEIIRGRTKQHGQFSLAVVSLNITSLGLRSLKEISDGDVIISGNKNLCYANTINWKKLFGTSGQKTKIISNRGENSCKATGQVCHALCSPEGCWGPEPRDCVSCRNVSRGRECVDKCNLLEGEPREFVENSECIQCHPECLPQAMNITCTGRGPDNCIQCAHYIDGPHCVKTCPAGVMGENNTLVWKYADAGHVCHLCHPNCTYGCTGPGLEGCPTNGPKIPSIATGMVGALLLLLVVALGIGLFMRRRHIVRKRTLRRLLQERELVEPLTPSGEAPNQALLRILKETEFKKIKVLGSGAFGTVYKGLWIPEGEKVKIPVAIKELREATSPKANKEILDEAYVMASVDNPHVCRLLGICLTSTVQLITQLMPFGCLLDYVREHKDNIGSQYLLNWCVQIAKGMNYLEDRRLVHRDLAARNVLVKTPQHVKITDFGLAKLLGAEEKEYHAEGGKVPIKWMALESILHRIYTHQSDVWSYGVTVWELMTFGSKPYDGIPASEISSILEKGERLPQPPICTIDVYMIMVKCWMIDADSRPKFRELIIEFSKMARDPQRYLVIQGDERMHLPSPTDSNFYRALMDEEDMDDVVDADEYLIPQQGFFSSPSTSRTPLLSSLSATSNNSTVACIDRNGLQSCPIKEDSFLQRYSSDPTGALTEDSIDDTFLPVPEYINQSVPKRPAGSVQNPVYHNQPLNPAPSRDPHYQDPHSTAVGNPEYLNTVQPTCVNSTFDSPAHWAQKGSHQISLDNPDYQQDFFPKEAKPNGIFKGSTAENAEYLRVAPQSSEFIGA
Fibroblast growth factor 10 (Homo sapiens), sequence (O15520 whole entry, looked up): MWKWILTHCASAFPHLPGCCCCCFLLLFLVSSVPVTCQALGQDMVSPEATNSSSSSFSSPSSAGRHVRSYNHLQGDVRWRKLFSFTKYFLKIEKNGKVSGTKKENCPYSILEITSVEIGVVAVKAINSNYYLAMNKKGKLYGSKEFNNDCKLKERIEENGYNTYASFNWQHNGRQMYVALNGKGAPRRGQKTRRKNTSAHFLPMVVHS
Dickkopf-related protein 1 (Homo sapiens), sequence (O94907 whole entry, looked up): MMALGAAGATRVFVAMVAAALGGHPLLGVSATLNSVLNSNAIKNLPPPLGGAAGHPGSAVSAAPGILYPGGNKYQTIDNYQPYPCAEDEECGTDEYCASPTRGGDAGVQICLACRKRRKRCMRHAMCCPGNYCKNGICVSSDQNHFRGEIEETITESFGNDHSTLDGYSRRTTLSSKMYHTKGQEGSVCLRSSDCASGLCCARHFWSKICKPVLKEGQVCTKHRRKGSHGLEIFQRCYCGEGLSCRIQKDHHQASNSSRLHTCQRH
Follistatin-related protein 3 (Homo sapiens), sequence (O95633 whole entry, looked up): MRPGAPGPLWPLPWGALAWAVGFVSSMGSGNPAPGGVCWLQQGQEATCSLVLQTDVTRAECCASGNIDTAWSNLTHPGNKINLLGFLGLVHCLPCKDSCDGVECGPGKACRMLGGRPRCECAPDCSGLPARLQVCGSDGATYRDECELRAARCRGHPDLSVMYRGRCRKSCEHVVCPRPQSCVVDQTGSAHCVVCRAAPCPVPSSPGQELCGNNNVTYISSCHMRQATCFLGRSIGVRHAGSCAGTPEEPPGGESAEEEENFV

Turning to `COc1ccc(C(O)C2C=CC3C(=O)N(c4ccccc4)C(=O)C3N2Nc2ccc(C(C)C)cc2)c2ccccc12` (stereo not given), the composite z-score was 1.6 in [1]; 0.661 in [2]; 0.942 in assay [3]; 0.839 in assay [5]; 1.29 in assay [6]; 0.0751 in [7]. The composite z-score is 1.04 in [8], -0.0879 in assay [9] and 0.87 in assay [10]. Moreover, in assay [4], the z-score is 0.48 (inactive).

Turning to `C=C(C)[C@@H]1CC=C(C(O)C2C=CC3C(=O)N(c4ccccc4)C(=O)C3N2Nc2ccc(C#N)cc2)CC1` (stereo not given in full), the composite z-score in [1] was 1.31; in assay [2] it was 0.327; in assay [3], 1.15; in assay [5] it was 0.997; in [6] it was 1.31; in assay [7], 0.628. The composite z-score was 1.34 in assay [8], -0.0273 in assay [9] and 0.749 in assay [10]. Also, the z-score in assay [4] is 0.857 (inactive).

Regarding `COC(=O)C1N=C(c2ccc(OCCCO)cc2)N(c2ccccc2)O1` (stereo not given), the composite z-score is 1.05 in [1]; 0.947 in [2]; 1.11 in assay [3]; 1.48 in [5]; 1.22 in assay [6]; 0.172 in [7]. The composite z-score was determined as 0.864 in assay [8], 0.604 in assay [9] and 0.453 in [10]. Besides, the z-score in [4] was -0.155 (inactive).

Regarding `CN1C=C(C(=O)OCCS(C)(=O)=O)C(C(=O)OCCS(C)(=O)=O)=CC(c2ccc(CO)cc2)=CC1c1cccs1` (stereo not given), the composite z-score came to 0.76 in assay [1]; 0.162 in [2]; 0.102 in assay [3]; 0.588 in assay [5]; 0.499 in [6]; 0.294 in assay [7]. Also, the figures for the composite z-score in [8], in assay [9] and in [10] were 0.226, -0.0496 and 1.47, respectively. In addition, the z-score in [4] was 0.497 (inactive).

Turning to `C=C(CCCC)C(=O)CC[C@H](OC(C)=O)c1ccc(OCCO)cc1`, the composite z-score in assay [1] is 0.56; in assay [2], -0.262; in assay [3] it was 0.0984; in [5], -0.509; in assay [6], -1.24; in [7], -0.448. Also, the composite z-score in assay [8] was -0.746; in assay [9], -0.8; in assay [10], -0.146. Also, the z-score in [4] is -0.942 (inactive).

As for `C=CCNC(=O)[C@H]1[C@@H]2C(=O)O[C@@H](c3ccccc3)[C@@H](c3ccccc3)N2[C@@H](c2ccc(OCCO)cc2)[C@]12C(=O)Nc1ccc(C#CCNC(N)=O)cc12`, the composite z-score in [1] was 1.2; in assay [2] it was 0.867; in [3], 1.05; in [5], 1.13; in [6], 0.332; in assay [7], -0.471. In addition, the composite z-score in assay [8] amounted to 0.65; in assay [9], 0.0352; in assay [10] it was 0.624. Moreover, the z-score in assay [4] was -0.595 (inactive).

`COC(=O)[C@@]1(Cc2ccc(F)cc2)[C@H]2c3cc(C(=O)N4CCCC4)n(C)c3C[C@H]2CN1C(=O)c1ccccc1`: the composite z-score in assay [1] was 1.24; in assay [2] it was 0.874; in assay [3] it was 1.22; in [5], 0.549; in [6], 0.128; in assay [7], -0.372. In addition, the composite z-score is -0.296 in [8], -0.856 in assay [9] and 1.21 in [10]. In addition, the z-score in [4] was -2.19 (inactive).

As for `Cc1ccc(N2C(=O)c3ccccc3[C@](C)(C(=O)NCc3ccccc3)[C@@H]2c2ccc(CO)cc2)nc1`, the composite z-score in [1] is 1.39; in assay [2] it was 0.499; in [3], 0.615; in [5] it was 0.0497; in assay [6] it was -0.341; in [7], -0.219. The composite z-score in assay [8] is -0.192; in assay [9] it was 0.381; in assay [10] it was 1.21. In addition, in assay [4], the z-score is -0.0691 (inactive).

Turning to `CCOC(=O)C[C@H]1[C@H](OC(=O)c2ccc(-c3ccccc3)cc2)[C@@H](NC(=O)Cc2ccc(OC)cc2)c2cc(OCCCO)ccc2N1C(=O)Cc1ccc(OC)cc1`, the composite z-score in [1] is 0.064; in [2], 0.288; in [3], 0.723; in assay [5] it was 0.244; in assay [6], -0.602; in assay [7], 0.0599. Also, the composite z-score in assay [8] was -0.0955; in assay [9] it was -0.276; in assay [10], 0.38. The z-score in assay [4] was -0.0344 (inactive).

Regarding `O=C(NCC(O)CO)[C@@]1(CCS(=O)(=O)c2ccccc2)COC(c2ccc(OCCCO)cc2)=N1` (stereo not given in full), the composite z-score in assay [1] was 1.13; in assay [2], 1.07; in [3], 1.16; in [5], 0.655; in assay [6] it was -0.454; in assay [7], -0.375. Also, the figures for the composite z-score in assay [8], in assay [9] and in assay [10] were -0.199, -0.522 and 0.877, respectively. The z-score in assay [4] was 0.475 (inactive).

Consider `COC(=O)C(CC#Cc1ccc2c(c1)[C@]1(C(=O)N2)[C@H](c2ccc(OCCO)cc2)N2[C@H](c3ccccc3)[C@H](c3ccccc3)OC(=O)[C@H]2[C@@H]1C(=O)N1CCN(c2ncccn2)CC1)C(=O)OC`, for which the composite z-score in assay [1] is 1.35; in assay [2] it was 0.841; in [3], 0.782; in assay [5], 1.14; in assay [6] it was 1.32; in assay [7], 0.331. Moreover, the composite z-score in assay [8] is 1.37; in assay [9] it was 0.982; in [10], 0.53. For the same compound, the z-score in [4] was 0.0768 (inactive).

As to `[N-]=[N+]=NCc1ccccc1C[C@@]1(C(=O)N2CCCCC2)N=C(c2ccc(OCCCO)cc2)O[C@@H]1c1ccccc1CN=[N+]=[N-]`, the composite z-score is 0.649 in assay [1]; 0.453 in [2]; 1.07 in [3]; 0.375 in assay [5]; 0.962 in assay [6]; -0.0197 in assay [7]. The composite z-score in [8] is -0.0105; in assay [9], 0.287; in assay [10] it was 0.964. The z-score in [4] is -0.4 (inactive).

With `COC(=O)C(CC#Cc1ccc2c(c1)[C@]1(C(=O)N2)[C@H](C(=O)Nc2nc3ccccc3s2)[C@H]2C(=O)O[C@H](c3ccccc3)[C@H](c3ccccc3)N2[C@@H]1c1ccc(OCCO)cc1)C(=O)OC`, the composite z-score in [1] came to 0.912; in assay [2] it was 0.277; in [3] it was 0.575; in assay [5] it was 1.15; in assay [6] it was 1.21; in [7] it was 0.468. Also, the composite z-score in assay [8] amounted to 1.19; in assay [9] it was 0.344; in [10], 0.519. The z-score in [4] is -1.25 (inactive).

On to `COCC1=C2[C@@H](CCc3ccccc3)OB(O)C[C@@H]2[C@@H]2C(=O)N(C)C(=O)[C@@H]2C1`, for which the composite z-score in assay [1] was -0.069; in [2], -0.333; in assay [3], -0.57; in [5] it was 0.711; in assay [6], -0.0422; in assay [7], 0.3. Besides, the composite z-score in [8] worked out at 0.146; in assay [9], 0.216; in assay [10] it was 0.808. In addition, the z-score in assay [4] was 0.348 (inactive).

Consider `C=CCNC(=O)[C@@H]1[C@H]2C(=O)O[C@H](c3ccccc3)[C@H](c3ccccc3)N2[C@H](c2ccc(O)cc2)[C@@]12C(=O)N(C(=O)OCCOC)c1ccc(C#CCCO)cc12`, for which the composite z-score in assay [1] was found to be 1.25; in assay [2] it was 0.373; in assay [3], 0.42; in [5] it was 1.37; in [6], 1.04; in assay [7], 0.683. For the same compound, the composite z-score in assay [8] was determined as 1.12; in assay [9], 0.921; in [10], 0.616. Further, the z-score in assay [4] is -0.591 (inactive).

As to `COC(=O)[C@@]1(Cc2ccc(F)cc2)[C@H]2c3cc(C(=O)N(C)C)n(Cc4ccc(O)c(OC)c4)c3C[C@H]2CN1C(=O)c1ccccc1`, the composite z-score in [1] is 0.472; in assay [2], 0.0331; in assay [3], 0.128; in [5] it was 0.448; in [6], 0.538; in assay [7], 0.269. For the same compound, the values for the composite z-score in assay [8], in assay [9] and in [10] were 0.0792, 0.134 and 0.937, respectively. Moreover, the z-score in assay [4] is -4.34 (inactive).
